The supplement of paper PMC9588786
Where “and” joins values, the source holds several entries; their conditions need not be identical. Equal values may be shown once. ± gives the standard deviation of the averaged measurements.

Tested on: HT-1080
Experiment: relative cell viability with RSL3 co-treatment (fraction of control); higher = stronger protection from RSL3-induced ferroptosis (higher viability)
Conditions: 10 µM
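Note: viability read as CCK-8 absorbance at 450 nm in cells co-exposed to the GPX4 inhibitor RSL3, relative to a 0.01% DMSO vehicle control.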

## COc1ccc(-c2ccc3ncc4c(c3c2)n(-c2ccc(N3CCNCC3)c(C(F)(F)F)c2)c(=O)n4C)cn1
  relative cell viability: 0.29 ± 0.087

## Cc1ccc(-n2nc(C(C)(C)C)cc2NC(=O)Nc2ccc(OCCN3CCOCC3)c3ccccc23)cc1 [Doramapimod (BIRB 796)]
  relative cell viability: 0.57 ± 0.03

## C=CC(=O)Nc1ccc(CN2C(=O)N(c3cc(OC)cc(OC)c3)Cc3cnc(Nc4ccc(N5CCN(C)CC5)cc4)nc32)cc1
  relative cell viability: 0.56 ± 0.01

## CCN(C)S(=O)(=O)Nc1ccc(F)c(C(=O)c2c[nH]c3ncc(-c4cnc(C5CC5)nc4)cc23)c1F
  relative cell viability: 0.71 ± 0.017

## O=C(O)c1ccc(Nc2ncc3c(n2)-c2ccc(Cl)cc2C(c2c(F)cccc2F)=NC3)cc1
  relative cell viability: 0.433 ± 0.045

## Cn1cnc2c(F)c(Nc3ccc(Br)cc3F)c(C(=O)NOCCO)cc21
  relative cell viability: 0.827 ± 0.097

## O=C1NC(=O)/C(=C/c2ccc(-c3ccc(F)cc3O)o2)S1
  relative cell viability: 0.75 ± 0.052

## NC(=O)c1ccc(N(C(N)=O)c2c(F)cccc2F)nc1-c1ccc(F)cc1F
  relative cell viability: 0.733 ± 0.042

## COc1cccc(-c2cc(=O)c3ccccc3o2)c1N
  relative cell viability: 0.717 ± 0.064

## CN1CCN(c2ccc3nc(-c4c(N)c5c(F)cccc5[nH]c4=O)[nH]c3c2)CC1 [Dovitinib (TKI-258) Dilactic Acid]
  relative cell viability: 0.563 ± 0.25

## COc1cc2c(c(OC)c1OC)-c1c(cc3c(c1OC)OCO3)CC(C)C(C)C2 (stereo not drawn) [Schisandrin B (Sch B)]
  relative cell viability: 1.01 ± 0.17

## N#CC[C@H](C1CCCC1)n1cc(-c2ncnc3[nH]ccc23)cn1
  relative cell viability: 0.897 ± 0.083

## Cc1cc(Nc2cc(N3CCN(C)CC3)nc(/C=C/c3ccccc3)n2)n[nH]1
  relative cell viability: 0.203 ± 0.1

## Cc1cc(Nc2ncc(Cl)c(Nc3ccccc3S(=O)(=O)C(C)C)n2)c(OC(C)C)cc1C1CCNCC1 [Ceritinib (LDK378)]
  relative cell viability: 0.513 ± 0.057

## O=c1cc(-c2ccccc2)oc2c(O)c(O)ccc12 [7,8-Dihydroxyflavone]
  relative cell viability: 0.713 ± 0.011

## COc1cc2ncnc(Nc3ccc(O)c(Br)c3)c2cc1OC
  relative cell viability: 0.8167 ± 0.0058

## COc1ccc(-c2ccc3c(N4CCOCC4)nc(N4C[C@@H](C)O[C@@H](C)C4)nc3n2)cc1CO
  relative cell viability: 0.7 ± 0.07

## COc1cccc2cc(-c3nc([C@H]4CC[C@H](C(=O)O)CC4)n4ncnc(N)c34)[nH]c12
  relative cell viability: 0.7 ± 0.07

## N#CC1(c2ccc(NC(=O)c3cccnc3NCc3ccncc3)cc2)CCCC1 [Apatinib]
  relative cell viability: 0.643 ± 0.046

## Cc1ccc(NC(=O)c2cccc(N(C)C)c2)cc1NC(=O)c1ccc(O)cc1
  relative cell viability: 0.587 ± 0.15

## COc1cccc(-n2c(=O)[nH]c3cc(Cl)n(-c4ccc(-c5cccc(OC)c5O)cc4)c3c2=O)c1
  relative cell viability: 0.807 ± 0.081

## CNC(=O)Nc1ccc(-c2nc(N3CC4CCC(C3)O4)c3cnn(C4CCC5(CC4)OCCO5)c3n2)cc1
  relative cell viability: 0.483 ± 0.14

## Cc1[nH]nc2ccc(-c3cncc(OC[C@@H](N)Cc4ccccc4)c3)cc12
  relative cell viability: 0.59 ± 0.02

## COc1cc(OC)c(/C=C/S(=O)(=O)Cc2ccc(OC)c(NCC(=O)O)c2)c(OC)c1
  relative cell viability: 0.7 ± 0.026

## O=C1NC(=O)C(c2cnc3ccccn23)=C1c1cn2c3c(cc(F)cc13)CN(C(=O)N1CCCCC1)CC2
  relative cell viability: 0.577 ± 0.015

## Cc1cnc(-c2cnc(NCCNc3ccc(C#N)cn3)nc2-c2ccc(Cl)cc2Cl)[nH]1
  relative cell viability: 0.55 and 0.457

## N#C/C(=C(/N)Sc1ccc(N)cc1)c1ccccc1C(F)(F)F
  relative cell viability: 0.913 ± 0.038

## CC1(C)CNc2cc(NC(=O)c3cccnc3NCc3ccncc3)ccc21 [Motesanib Diphosphate (AMG-706)]
  relative cell viability: 0.533 ± 0.21

## COCC(=O)NC/C=C/c1ccc2ncnc(Nc3ccc(Oc4ccc(C)nc4)c(C)c3)c2c1
  relative cell viability: 0.647 ± 0.095

## Oc1c(F)cc(-c2cnccc2-c2ccc(N3CCOCC3)cc2)cc1F
  relative cell viability: 0.757 ± 0.072

## CCNC(=O)Nc1ccc(-c2nc3c(c(N4CCOC[C@@H]4C)n2)CCN(C2COC2)C3)cc1
  relative cell viability: 0.503 ± 0.2

## O=c1ncn2nc(Sc3ccc(F)cc3F)ccc2c1-c1c(Cl)cccc1Cl
  relative cell viability: 0.5 ± 0.14

## O=C(NC1CCNCC1)c1n[nH]cc1NC(=O)c1c(Cl)cccc1Cl
  relative cell viability: 0.56 ± 0.18

## CCn1c(-c2nonc2N)nc2c(C#CC(C)(C)O)ncc(OC[C@H]3CCCNC3)c21
  relative cell viability: 0.563 ± 0.18

## Cn1cc(-c2ccc3nnc(C(F)(F)c4ccc5ncccc5c4)n3n2)cn1
  relative cell viability: 0.743 ± 0.04

## COc1cc(CCc2cc(NC(=O)c3ccc(N4CC(C)NC(C)C4)cc3)n[nH]2)cc(OC)c1 (stereo not drawn)
  relative cell viability: 0.673 ± 0.14

## CO[C@H]1C[C@@H]2CC[C@@H](C)[C@@](O)(O2)C(=O)C(=O)N2CCCC[C@H]2C(=O)O[C@H]([C@H](C)C[C@@H]2CC[C@@H](OCCO)[C@H](OC)C2)CC(=O)[C@H](C)/C=C(\C)[C@@H](O)[C@@H](OC)C(=O)[C@H](C)C[C@H](C)/C=C/C=C/C=C/1C [Everolimus (RAD001)]
  relative cell viability: 0.607 ± 0.13

## Nc1cc(C(F)(F)F)c(-c2cc(N3CCOCC3)nc(N3CCOCC3)n2)cn1 [Buparlisib (BKM120, NVP-BKM120)]
  relative cell viability: 0.643 ± 0.031
